{"source": "PubChem BioAssay AID686978", "about": "(National Center for Advancing Translational Sciences (NCATS), 2013)", "note": "The whole screen tested about 420,000 compounds, of which about 64,000 (15%) were called active. Roughly 27% stayed inconclusive and do not appear here. Not all results are given here. Unmarked numbers belong to inactive results. Calls follow the shape of the dose curve; as a rule, active = well fitted inhibition curve with a large enough effect; inconclusive = small, poorly fitted or top-dose-only effect; inactive = flat fitted curve, though single readings scatter. % is scaled to controls: 0 for no effect and ±100 for the full control effect; potency is read from the fitted curve at half-maximal effect."}
{"assay": "qHTS for Inhibitors of human tyrosyl-DNA phosphodiesterase 1 (TDP1): qHTS in cells in absence of CPT; also: nearly all actives have a fitted effect of over 55% in size", "conditions": "DT40 Tdp1-/- hTDP1 cells, no CPT, ATP luminescence, 48 h; activity change, negative = growth inhibition: at 46.2 µM (top of the series)", "method_in_brief": "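Growth kinetics read by CellTiter-Glo luminescence after ≥48 hr at 37 °C. Cells: DT40 Tdp1-/- stably carrying human TDP1, 400 per well, compound exposure in the absence of CPT (DMSO vehicle).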", "units": {"activity change, negative = growth inhibition": "%"}}
{"smiles": "CCCOc1ccc(C(=O)NCCc2ccccc2)cc1", "activity change, negative = growth inhibition": -5.72}
{"smiles": "CCOc1ccc(S(=O)(=O)N2CCN(C(=O)c3oc4ccccc4c3C)CC2)cc1", "activity change, negative = growth inhibition": -29.3}
{"smiles": "Cc1ccc(C(=O)Nc2nc3ccc(Cl)cc3s2)o1", "activity change, negative = growth inhibition": -29.3}
{"smiles": "O=C(Nc1cc(S(=O)(=O)N2CCOCC2)ccc1OCC(F)(F)F)c1ccc(N2CCCC2=O)cc1", "activity change, negative = growth inhibition": -18.2}
{"smiles": "CN(C)C(=O)CCc1ccc2c3c([nH]c2c1)[C@]1(C)[C@@H](C(=O)N2CCOCC2)C[C@H](CC(=O)NCCc2ccccn2)C(=O)N1CC3", "activity change, negative = growth inhibition": 6.99}
{"smiles": "NC(=O)c1ccsc1NC(=O)COC(=O)COc1ccc(C=O)cc1", "activity change, negative = growth inhibition": 14.7}
{"smiles": "Oc1ccc(Cl)c2c1CCC2", "activity change, negative = growth inhibition": -27}
{"smiles": "Cc1ccc(NC(=O)N2CCC(O)(c3cccnc3)CC2)cc1", "activity change, negative = growth inhibition": 4.31}
{"smiles": "CCc1cc2c(cc3c(=O)n(CC(=O)N4CCN(c5cc(Cl)ccc5C)CC4)nc(CC)n32)s1", "activity change, negative = growth inhibition": -27.1}
{"smiles": "COC(=O)[C@]12CCCCC=C1N(Cc1ccc3c(c1)OCO3)C(=O)[C@H](CC(=O)N1CCOCC1)C2", "activity change, negative = growth inhibition": -9.62}
{"smiles": "O=C(CSc1ccc(-c2ccc(F)cc2)nn1)Nc1ccc2c(c1)OCCO2", "activity change, negative = growth inhibition": -27.9}
{"smiles": "O=C(O)c1ccccc1NC(=S)NC(NC(=O)c1ccccc1[N+](=O)[O-])C(Cl)(Cl)Cl", "note": "(configuration not stated)", "activity change, negative = growth inhibition": 3.8}
{"smiles": "O=C(Oc1ccc(Br)cc1C(=S)N1CCOCC1)c1cccc([N+](=O)[O-])c1", "activity change, negative = growth inhibition": -19.6}
{"smiles": "O=C(CN1CCCC1)Nc1sc2c(c1C(=O)Nc1ccccc1)CCCC2", "activity change, negative = growth inhibition": -23.3}
{"smiles": "COc1ccc(CS(=O)/C(Cl)=C(/Cl)C(=O)Nc2ccc(OC)nc2)cc1", "note": "(configuration not stated)", "Potency": "0.13 µM (active)"}
{"smiles": "COc1cccc2c1CCC(NC(C)=O)C2=O", "note": "(configuration not stated)", "activity change, negative = growth inhibition": -4.13}
{"smiles": "Cc1c(CCC(=O)O)c(=O)oc2cc3occ(-c4ccccc4)c3cc12", "activity change, negative = growth inhibition": -4.43}
{"smiles": "COc1ccc([C@H]2CC(=O)C=C(c3ccc(OC(F)(F)F)cc3)C2)cc1OC", "Potency": "16.4 µM (active)"}
{"smiles": "COC(=O)c1ccc(COC(=O)CNC(=O)c2cccc(OC)c2)o1", "activity change, negative = growth inhibition": 17.8}
{"smiles": "COc1ccc(C2(c3ccc(OC)cc3)NC(=O)N(CC(=O)Nc3cc(C)on3)C2=O)cc1", "Potency": "16.4 µM (active)"}
{"smiles": "CCC(C)c1ccc(NC(=O)COC(=O)C2CCCC2)cc1", "note": "(configuration not stated)", "activity change, negative = growth inhibition": -2.83}
{"smiles": "Nc1nnnn1/N=C/c1cc([N+](=O)[O-])ccc1O", "activity change, negative = growth inhibition": -19}
{"smiles": "C[C@H](NC(=O)OC(C)(C)C)c1nnc(SCC(=O)Nc2ccc(Br)cc2)o1", "activity change, negative = growth inhibition": -16.3}
{"smiles": "O=C(CSc1nc2ccccc2[nH]1)c1cccs1", "activity change, negative = growth inhibition": -21.9}
{"smiles": "Cc1nonc1NC(=O)c1ccccc1Br", "activity change, negative = growth inhibition": -11.8}
{"smiles": "Cn1nc([N+](=O)[O-])nc1Sc1ccc(C(C)(C)C)cc1", "activity change, negative = growth inhibition": -21.5}
{"smiles": "CCc1nc2ccc(C(=O)N3CCN(c4cc(Cl)ccc4C)CC3)cc2nc1CC", "Potency": "18.4 µM (active)"}
{"smiles": "O=C(CNC(=O)c1cccnc1)N/N=C/c1cc(Br)c(O)c(Br)c1", "activity change, negative = growth inhibition": -14.5}
{"smiles": "Cc1ccn2c(=O)c(C(=O)NCCC3=CCCCC3)c(O)nc2c1", "Potency": "20.6 µM (active)"}
{"smiles": "CCc1nnc(NC(=O)C2CCCN2S(=O)(=O)c2ccccc2)s1", "note": "(configuration not stated)", "activity change, negative = growth inhibition": 4.37}
{"smiles": "Cc1ccc(F)c(S(=O)(=O)NC(=O)C2(C)CCN2C(=O)c2ccco2)c1", "note": "(configuration not stated)", "activity change, negative = growth inhibition": -13.3}
{"smiles": "Cc1nn(CC(=O)NCC2CCCO2)c(=O)c2cc3ccccc3n12", "note": "(configuration not stated)", "activity change, negative = growth inhibition": -3.75}
{"smiles": "COC(=O)c1c(NC(=O)c2ccc(Cl)c(Cl)c2)sc2c1CCCC2", "activity change, negative = growth inhibition": -2.84}
{"smiles": "CN(C)S(=O)(=O)N1CCC(Oc2cccc(C(=O)NCCCC3CCCC3)c2)CC1", "Potency": "7.31 µM (active)"}
{"smiles": "C[C@@H](NC(=O)[C@@H]1Cc2ccccc2CN1)C(=O)NC1CCCC1", "activity change, negative = growth inhibition": 4.68}
{"smiles": "CCc1nnc(NC(=O)CSCc2cc(=O)n3cc(C)sc3n2)s1", "activity change, negative = growth inhibition": 11.4}
{"smiles": "COC(=O)c1ccc(N(CC(=O)NC2CCCC2)C(=O)CNC(=O)c2ccco2)cc1", "activity change, negative = growth inhibition": -8.13}
{"smiles": "O=C1CCC(=O)N(c2ccccc2)N1", "activity change, negative = growth inhibition": -6.87}
{"smiles": "O=C(N/N=C/c1ccco1)c1ccc(C(=O)N/N=C/c2ccco2)o1", "activity change, negative = growth inhibition": 1.35}
{"smiles": "CCn1c(SCC(=O)Nc2cc(C)ccc2C)nnc1-c1cnccn1", "activity change, negative = growth inhibition": -12}
{"smiles": "O=C(Cn1cnc2ccccc2c1=O)NNC(=O)c1ccccc1F", "activity change, negative = growth inhibition": 6.81}
{"smiles": "COc1ccc(S(=O)(=O)N2CCOCC2)cc1C(=O)Nc1nc2ccccc2s1", "activity change, negative = growth inhibition": -18.8}
{"smiles": "CC(=O)Nc1ccc(Nc2ncnc3c2nnn3Cc2ccccc2Cl)cc1", "activity change, negative = growth inhibition": -17.5}
{"smiles": "COc1ccccc1CCNS(=O)(=O)c1cc2c3c(c1)C(C)C(=O)N3CCC2", "note": "(configuration not stated)", "Potency": "2.91 µM (active)"}
{"smiles": "O=C(Cc1ccc(S(=O)(=O)N2CCOCC2)s1)Nc1ccc(Br)c(C(F)(F)F)c1", "Potency": "25.9 µM (active)"}
{"smiles": "O=C(NN1CCOCC1)c1cccc(F)c1", "activity change, negative = growth inhibition": -5.34}
{"smiles": "OCc1ccc(OCCCOc2cccc3cccnc23)cc1", "activity change, negative = growth inhibition": 5.78}
{"smiles": "COc1ccc(-c2noc(CN(C)S(=O)(=O)c3ccc(C)cc3)n2)cc1", "Potency": "18.4 µM (active)"}
{"smiles": "COc1ccc(N2C(=O)CCC(C(=O)Nc3ccccn3)C2c2ccc(OC)c(OC)c2)cc1", "note": "(configuration not stated)", "activity change, negative = growth inhibition": -20.8}
{"smiles": "COc1ccccc1OCCNC(=O)CCNC(=O)c1ccccc1Cl", "activity change, negative = growth inhibition": 4.86}
{"smiles": "Oc1ccc(Cl)cc1/C=N/c1nc2ccccc2[nH]1", "activity change, negative = growth inhibition": -2.28}
{"smiles": "O=C(Nc1ccc(CSc2ccccc2)cc1)c1ccc(CN2CCOCC2)cc1", "activity change, negative = growth inhibition": 1.03}
